Assay [1] in a line: qHTS assay to identify small molecule agonists of the peroxisome proliferator-activated receptor delta (PPARd) signaling pathway - cell viability counter screen (AID 743211). Also: nearly all actives have a fitted effect of over 55% in size. Put shortly:
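In the same wells used for beta-lactamase reporter measurement, cytotoxicity is scored by CellTiter-Glo. HEK293H PPARd-bla cells receive compound for 17 h at 37C following a 5 h settling period.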
In general terms: qHTS replaces the single test concentration by a dilution series.

Assay [2] in a line: qHTS assay to identify small molecule antagonists of the peroxisome proliferator-activated receptor delta (PPARd) signaling pathway - cell viability counter screen (AID 743213). Also: nearly all actives have a fitted effect of over 50% in size. Also: potency is read from the fitted curve at half-maximal effect. Put shortly: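 Same-well viability: cells pre-incubated 5 h, dosed with compound plus 300 nM L165041, kept 17 h at 37 C, FRET substrate 2 h RT, then CellTiter-Glo 30 min RT and luminescence.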
Assay [3] deals with Peroxisome proliferator-activated receptor delta (Homo sapiens) (UniProt Q03181). In words: qHTS assay to identify small molecule antagonists of the peroxisome proliferator-activated receptor delta (PPARd) signaling pathway (AID 743215; active = well fitted inhibition curve with a large enough effect in the signal ratio in the repeat runs, not every such curve was filed as active; the % refers to the signal ratio;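 also: cells stimulated with agonist L165041 at 300 nM final during compound exposure; series mostly up to about 62 µM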). Put shortly: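 Plated HEK293H PPARd-bla cells rested 5 h at 37 C and 5% CO2. Compound, then agonist L165041 at 300 nM final, was added; 17 h at 37 C followed. Substrate loading, 2 h room temperature, fluorescence measured.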

Assay [4] can be described thus: qHTS assay to identify small molecule agonists of the farnesoid-X-receptor (FXR) signaling pathway - cell viability counter screen (AID 743218). Also: nearly all actives have a fitted effect of over 45% in size. Put shortly:
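Viability of FXR-bla HEK 293T cells is measured by ATP-based CellTiter-Glo luminescence following 16 h compound treatment at 37 C and a prior 2 h room-temperature beta-lactamase substrate step.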

The target of assay [5] is Vitamin D3 receptor (Homo sapiens) (UniProt P11473). As to the kind of experiment: qHTS assay to identify small molecule agonists of the vitamin D receptor (VDR) signaling pathway (AID 743222; calls by dose curve). Put shortly:
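Fluorescence from cleaved LiveBLAzer B/G FRET substrate served as readout. VDR-bla cells had been treated 16 h at 37C with test compounds in DMSO, following a 4 h settling period, and substrate was loaded for 2 h at RT.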

For assay [6] the target is unchanged. In words: qHTS assay to identify small molecule antagonists of the vitamin D receptor (VDR) signaling pathway (AID 743223; active = well fitted inhibition curve with a large enough effect in the signal ratio in the repeat runs, not every such curve was filed as active; the % refers to the signal ratio). Put shortly:
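Inhibition of agonist-driven VDR signalling is scored in VDR-bla cells: 3 nM final 1alpha,25-dihydroxyvitamin D3 plus compound, 16 h at 37C, then beta-lactamase detection by FRET substrate fluorescence after 2 h.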

The target in assay [7] is Bile acid receptor (Homo sapiens) (UniProt Q96RI1). In words: qHTS assay to identify small molecule antagonists of the farnesoid-X-receptor (FXR) signaling pathway (AID 743217; active = well fitted inhibition curve with a large enough effect in the signal ratio in the repeat runs, not every such curve was filed as active; the % refers to the signal ratio). Put shortly:
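Screen of the Tox21 10K library in quantitative HTS format using FXR-UAS-bla HEK 293T reporter cells. Agonist chenodeoxycholic acid, 50 uM final, added with compounds; 16 h incubation at 37 °C; beta-lactamase FRET fluorescence measured.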

Assay [8] is described as follows: qHTS assay to identify small molecule antagonists of the farnesoid-X-receptor (FXR) signaling pathway - cell viability counter screen (AID 743221; active = well fitted cell-killing curve with a large enough effect in the repeat runs, not every such curve was filed as active; also: nearly all actives have a fitted effect of over 50% in size). Put shortly:
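Here viability was scored by luminescence after CellTiter-Glo addition to wells already read for beta-lactamase. Prior treatment: compound plus CDCA (50 uM final), 16 h, 37 C, HEK 293T FXR-bla cells.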

Assay [9] addresses Bile acid receptor (Homo sapiens) (UniProt Q96RI1). In words: qHTS assay to identify small molecule agonists of the farnesoid-X-receptor (FXR) signaling pathway (AID 743220; active = well fitted activation curve with a large enough effect in the signal ratio in the repeat runs, not every such curve was filed as active; the % refers to the signal ratio). Put shortly: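 FXR-UAS-bla HEK 293T cells carrying a UAS-driven beta-lactamase reporter were plated for 5 h at 37C/5% CO2, then exposed to DMSO-dissolved Tox21 10K compounds for 16 h at 37C. A LiveBLAzer B/G FRET substrate was loaded for 2 h at room temperature before fluorescence reading.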

Structures are written as SMILES. Inconclusive results are not listed. A number with no mark means an inactive call. Activity calls are given as the source filed them. Unless noted, calls follow the shape of the dose curve; as a rule, active = well fitted curve in the direction sought with a large enough effect in the repeat runs; inconclusive = weak or mixed curves; inactive = no such curve, though single readings can be large; an effect the other way counts as inactive or inconclusive.

Sequence of Bile acid receptor (Homo sapiens) (Q96RI1 whole entry, looked up): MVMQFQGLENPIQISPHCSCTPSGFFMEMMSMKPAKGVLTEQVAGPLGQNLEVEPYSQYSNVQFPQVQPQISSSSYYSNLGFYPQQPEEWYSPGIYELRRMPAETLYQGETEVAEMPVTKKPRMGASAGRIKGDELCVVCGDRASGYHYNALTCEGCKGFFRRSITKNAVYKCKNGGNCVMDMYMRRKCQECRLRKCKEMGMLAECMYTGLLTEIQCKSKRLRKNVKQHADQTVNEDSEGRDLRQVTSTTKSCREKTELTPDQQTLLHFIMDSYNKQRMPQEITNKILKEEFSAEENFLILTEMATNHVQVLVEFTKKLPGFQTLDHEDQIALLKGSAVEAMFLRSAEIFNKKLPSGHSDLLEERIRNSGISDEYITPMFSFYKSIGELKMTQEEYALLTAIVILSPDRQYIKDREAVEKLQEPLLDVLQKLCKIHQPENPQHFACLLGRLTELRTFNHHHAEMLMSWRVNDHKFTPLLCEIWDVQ
Sequence of Vitamin D3 receptor (Homo sapiens) (P11473 whole entry, looked up): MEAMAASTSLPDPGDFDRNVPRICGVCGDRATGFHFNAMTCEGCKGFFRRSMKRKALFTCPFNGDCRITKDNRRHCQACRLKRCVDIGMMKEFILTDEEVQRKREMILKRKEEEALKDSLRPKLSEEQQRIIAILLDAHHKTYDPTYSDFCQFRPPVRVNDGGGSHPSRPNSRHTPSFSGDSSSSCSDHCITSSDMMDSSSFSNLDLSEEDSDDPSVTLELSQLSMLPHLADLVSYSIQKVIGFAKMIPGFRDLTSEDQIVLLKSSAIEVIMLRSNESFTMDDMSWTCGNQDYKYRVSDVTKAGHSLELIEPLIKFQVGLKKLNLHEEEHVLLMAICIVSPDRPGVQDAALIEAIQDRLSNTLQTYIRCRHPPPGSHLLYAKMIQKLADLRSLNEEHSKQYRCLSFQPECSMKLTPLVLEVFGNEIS
Sequence of Peroxisome proliferator-activated receptor delta (Homo sapiens) (Q03181 whole entry, looked up): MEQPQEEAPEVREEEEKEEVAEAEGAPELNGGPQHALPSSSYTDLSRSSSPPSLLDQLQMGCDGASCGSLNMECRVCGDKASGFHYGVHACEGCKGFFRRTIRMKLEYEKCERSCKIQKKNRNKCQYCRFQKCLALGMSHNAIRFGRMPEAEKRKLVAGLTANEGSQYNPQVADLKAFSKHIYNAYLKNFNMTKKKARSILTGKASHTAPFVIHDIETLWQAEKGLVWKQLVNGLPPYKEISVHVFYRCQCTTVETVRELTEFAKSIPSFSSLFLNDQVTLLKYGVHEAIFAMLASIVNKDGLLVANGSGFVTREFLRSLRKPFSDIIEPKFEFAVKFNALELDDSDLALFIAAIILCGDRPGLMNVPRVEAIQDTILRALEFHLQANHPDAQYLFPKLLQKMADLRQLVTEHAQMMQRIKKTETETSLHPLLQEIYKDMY

Consider `O=C(OC1C[C@H]2CC[C@@H](C1)[N+]21CCCC1)C(O)(c1ccccc1)c1ccccc1` (stereo not given in full), for which the Potency entry in [1], in assay [2] and in assay [4] was “inactive” in each case. Besides, the outcome in assay [3], in [5] and in [6] was inactive.
For the compound `Cc1cc(C)n(CO)n1`, the Potency entry in assay [1], in assay [2], in [4] and in [8] was “inactive” in each case. In addition, the outcome in assay [3], in assay [7] and in [5] was inactive.
With `CCOc1cc(OCC)c(C(C)=O)cc1OCC`, the Potency result in assay [1], in assay [2], in assay [4] and in [8] was “inactive” throughout. Also, the compound was called inactive in assay [7], in [5] and in assay [6].
For the compound `CC(C)CCCCCOC(=O)CS`, the Potency result in [1], in assay [2] and in assay [4] was “inactive” in each case.
`CCCC1CCOC(C)S1` (stereo not given): the Potency entry in assay [1], in assay [4] and in [8] was “inactive” throughout. In [2], the Potency is 4.9 µM (active). In addition, the call in [5] and in assay [6] was inactive.
With `COc1ccnc2c1CCCCC2S(=O)c1nc2ccccc2[nH]1` (stereo not given), the Potency result in [1], in assay [2], in assay [4] and in assay [8] was “inactive” each time. For the same compound, the call in [5] and in assay [6] was inactive.
In the case of `CC(=O)c1ccc(Cl)c(Cl)c1Cl`, the Potency entry in [1], in [2], in [4] and in assay [8] was “inactive” each time. In addition, the result in [5] and in [6] was inactive.
Take `O=C1c2ccccc2C(=O)c2c1ccc(O)c2O`: the Potency entry in [1], in assay [2], in [4] and in assay [8] was “inactive” throughout.
In the case of `Nc1ccccc1Nc1ccccc1`, the Potency entry in [1], in [2], in [4] and in assay [8] was “inactive” each time.
For the compound `CCCCOC(=O)CC#N`, the Potency result in assay [1], in [4] and in [8] was “inactive” each time. In assay [2], the Potency was 57.6 µM (active). For the same compound, the result in [5] was inactive.
In the case of `CC(=O)S[C@H](C(=O)N[C@H]1Cc2ccccc2[C@H]2CCC[C@@H](C(=O)O)N2C1=O)C(C)C`, the Potency entry in [1], in [2] and in [4] was “inactive” in each case. The outcome in assay [7], in assay [9], in [5] and in assay [6] was inactive.
With `CCc1cnc(C(=O)O)c(C(=O)O)c1`, the Potency result in assay [1], in [2], in assay [4] and in assay [8] was “inactive” throughout. In addition, the outcome in assay [5] and in [6] was inactive.
As for `CC/C=C\CCO`, the Potency result in assay [1], in [2] and in assay [8] was “inactive” each time. The result in assay [7], in [9] and in assay [5] was inactive.
With `NC(=O)c1ccccc1C(N)=O`, the Potency entry in assay [1], in assay [2], in assay [4] and in assay [8] was “inactive” each time. For the same compound, the compound was called inactive in [9], in [5] and in [6].
Take `O=C(O)c1c2ccccc2cc2ccccc12`: the Potency entry in assay [1], in assay [2] and in assay [4] was “inactive” throughout. Further, the result in [7], in [9], in assay [5] and in assay [6] was inactive.
Consider `CC(O)CN` (stereo not given), for which the Potency entry in assay [1], in assay [2], in [4] and in [8] was “inactive” each time. The call in assay [5] and in assay [6] was inactive.
As for `CCOC(=O)CC(O)(CC(=O)OCC)C(=O)OCC`, the Potency entry in assay [1], in [2], in [4] and in assay [8] was “inactive” in each case. Also, the outcome in assay [5] and in assay [6] was inactive.
In the case of `CC(=O)Nc1ccccc1O`, the Potency entry in assay [1], in assay [2], in assay [4] and in assay [8] was “inactive” each time. Further, the outcome in [7], in assay [5] and in assay [6] was inactive.
Regarding `Cc1cccc(C)c1NC(=O)CN1CCCC1`, the Potency entry in assay [1], in assay [2], in assay [4] and in [8] was “inactive” throughout. Moreover, the outcome in [5] was inactive.
For the compound `C=CC(=O)OCCCCCCCCCC`, the Potency entry in [1], in assay [2], in assay [4] and in assay [8] was “inactive” in each case. Moreover, the call in [5] and in assay [6] was inactive.
`Cc1cc(SC2=C(O)C[C@@](CCc3ccc(N)cc3)(C(C)C)OC2=O)c(C(C)(C)C)cc1CO`: the Potency entry in [1], in assay [2], in assay [4] and in [8] was “inactive” throughout. Also, the result in assay [5] and in [6] was inactive.
Turning to `O=C(O)c1cc(C(=O)O)cc([N+](=O)[O-])c1`, the Potency entry in [1], in [2], in assay [4] and in assay [8] was “inactive” throughout. Further, the compound was classed as inactive in [5].
Regarding `CCOC(C)OCC`, the Potency entry in assay [1], in assay [2], in assay [4] and in assay [8] was “inactive” throughout. In addition, the result in [5] and in assay [6] was inactive.
On to `CC(=O)OCC(=O)[C@@]1(O)CC[C@H]2[C@@H]3CCC4=CC(=O)C=C[C@]4(C)[C@@]3(F)[C@@H](O)C[C@@]21C`, for which the Potency result in assay [1], in [2], in assay [4] and in assay [8] was “inactive” in each case.
For the compound `O=C(O)c1ccc2c(c1)nc(C(=O)NC1CCN(C3CC3)CC1)n2Cc1cc(-c2ccc(Cl)s2)on1`, the Potency entry in assay [1], in assay [2] and in [8] was “inactive” in each case. In addition, the result in [7] was inactive.
Turning to `C[C@H]1C[C@H]2[C@@H]3CCC4=CC(=O)C=C[C@]4(C)[C@@]3(F)[C@@H](O)C[C@]2(C)[C@@]1(O)C(=O)COP(=O)(O)O`, the Potency result in assay [1], in [2], in assay [4] and in [8] was “inactive” each time. Moreover, the result in assay [5] and in assay [6] was inactive.
As to `O=C(OCCOCCOCCOC(=O)c1ccccc1)c1ccccc1`, the Potency result in assay [1], in [2], in assay [4] and in assay [8] was “inactive” each time. Further, the outcome in assay [7], in [5] and in assay [6] was inactive.
As to `CC(CN=Cc1ccccc1O)N=Cc1ccccc1O` (stereo not given), the Potency result in [1], in [2], in assay [4] and in assay [8] was “inactive” in each case.
On to `CC/C=C/CCO`, for which the Potency entry in assay [1], in assay [2], in assay [4] and in assay [8] was “inactive” in each case. Besides, the compound was called inactive in assay [7] and in [5].
In the case of `C(/C=C/C=C/Nc1ccccc1)=Nc1ccccc1`, the Potency result in assay [1], in assay [2] and in assay [4] was “inactive” throughout. The compound was called inactive in [7], in assay [9], in assay [5] and in assay [6].
In the case of `NC(=O)c1ccccc1`, the Potency result in [1] and in [2] was “inactive” in each case. Moreover, the result in assay [7], in assay [9], in assay [5] and in assay [6] was inactive.
In the case of `O=C(O)COCC(=O)O`, the Potency entry in assay [1], in assay [2] and in [4] was “inactive” each time. In addition, the compound was classed as inactive in assay [7], in assay [9], in assay [5] and in [6].
As for `Nc1ncnc2c1ncn2[C@@H]1O[C@H](CO)[C@@H](O)[C@H]1O`, the Potency result in assay [1], in assay [2], in [4] and in assay [8] was “inactive” each time. Moreover, the compound was called inactive in [7], in [5] and in assay [6].
With `CCn1nc(Cc2ccccc2)cc1C1CCN(C[C@H]2C[C@H](N(C)[C@@H](C(=O)O)C(C)C)C[C@@H]2c2cccc(F)c2)CC1`, the Potency result in assay [1], in assay [2], in assay [4] and in [8] was “inactive” each time.
On to `O=C1c2ccccc2C(=O)C1c1ccc2ccccc2n1`, for which the Potency entry in assay [1], in [2], in [4] and in assay [8] was “inactive” in each case. The compound was called inactive in [5] and in assay [6].
For the compound `CCCCCCCCCCCCN1CCOCC1`, the Potency entry in assay [1], in [2], in assay [4] and in [8] was “inactive” throughout. The compound was classed as inactive in [5].
Consider `CC1(COc2ccc(CC3SC(=O)NC3=O)cc2)CCCCC1` (stereo not given), for which the Potency entry in assay [1], in [2], in assay [4] and in [8] was “inactive” each time. Besides, in [7], the compound was called inactive.
`O=C(NC1CCN(CCc2c[nH]c3ccccc23)CC1)c1ccccc1`: the Potency entry in assay [1], in assay [2], in [4] and in [8] was “inactive” each time.
Regarding `CCC(C)CCCC(C)(C)O` (stereo not given), the Potency result in assay [1], in assay [2], in assay [4] and in assay [8] was “inactive” in each case. In addition, the call in [5] was inactive.
For `CC(CCl)OC(C)CCl` (stereo not given), the Potency entry in [1], in assay [2], in assay [4] and in assay [8] was “inactive” throughout.
Regarding `C=CC(=O)NC(C)(C)C`, the Potency result in [1] and in assay [2] was “inactive” each time. Further, the call in assay [7], in assay [5] and in [6] was inactive.

Source of the values: PubChem BioAssay (Tox21).
